Results from paper PMC5540273 (PLoS ONE, 2017).

Legend:
Details in all cases: concentration: 1 μM, replicates: in singlicate; n = 1
ADCK4 = system: ADCK4
AKT1 = system: AKT1
AKT2 = system: AKT2
AKT3 = system: AKT3
ALK = system: ALK
AMPK-alpha1 = system: T1, AMPK-alpha1
T1 construct: gene PRKAA1

AMPK-alpha2 = system: T2, AMPK-alpha2
T2 construct: gene PRKAA2

ANKK1 = system: ANKK1
ARK5 = system: T3, ARK5
T3 construct: gene NUAK1

ASK1 = system: T4, ASK1
T4 construct: gene MAP3K5

ASK2 = system: T5, ASK2
T5 construct: gene MAP3K6

AURKA = system: AURKA
AURKB = system: AURKB
AURKC = system: AURKC
AXL = system: AXL
BIKE = system: T6, BIKE
T6 construct: gene BMP2K

BLK = system: BLK
BMPR1A = system: BMPR1A
BMPR1B = system: BMPR1B
BMPR2 = system: BMPR2
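Note: KINOMEscan kinase panel screen.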

Row | SMILES | %Inh (ADCK4) | %Inh (AKT1) | %Inh (AKT2) | %Inh (AKT3) | %Inh (ALK) | %Inh (AMPK-alpha1) | %Inh (AMPK-alpha2) | %Inh (ANKK1) | %Inh (ARK5) | %Inh (ASK1) | %Inh (ASK2) | %Inh (AURKA) | %Inh (AURKB) | %Inh (AURKC) | %Inh (AXL) | %Inh (BIKE) | %Inh (BLK) | %Inh (BMPR1A) | %Inh (BMPR1B) | %Inh (BMPR2)
1 | O=C(Nc1cccc(-c2nn3ccccc3c2-c2ccnc(Nc3cccc(C(F)(F)F)c3)n2)c1)c1c(F)cccc1F [GSK292658] | 0% | 0% | 8% | 2% | 0% | 0% | 13% | 13% | 12% | 2% | 2% | 2% | 0% | 49% | 12% | 0% | 94% | 0% | 0% | 22%
2 | CCn1c(-c2nonc2N)nc2c(C#CC(C)(C)O)nc(OC[C@H](N)c3ccccc3)cc21 [GSK943949] | 0% | 95.8% | 98.8% | 95.8% | 19% | 0% | 3% | 0% | 18% | 0% | 0% | 37% | 0% | 4% | 13% | 19% | 0% | 0% | 9% | 1%
3 | Cl.Cl.NCC(C(=O)Nc1cc(Br)c(-c2ccnc3[nH]ccc23)s1)c1ccccc1 (stereo not shown) [GSK1269851] | 95.7% | 61% | 25% | 66% | 39% | 0% | 0% | 0% | 0% | 0% | 26% | 81% | 9% | 53% | 57% | 99.8% | 0% | 78% | 0% | 30%
4 | CN(c1ccc(NC(=O)Nc2cc(C(F)(F)F)ccc2F)cc1)c1ccnc(Nc2ccc(S(N)(=O)=O)cc2)n1 [GW809893] | 7% | 17% | 11% | 9% | 73% | 27% | 19% | 78% | 1% | 0% | 17% | 90.7% | 95.7% | 67% | 93.3% | 26% | 96.7% | 28% | 20% | 78%
5 | COc1cccc(C(=O)Nc2cccc(Oc3ccc4nc(NC(=O)C5CC5)cn4n3)c2)c1 | 39% | 19% | 0% | 3% | 0% | 23% | 0% | 0% | 0% | 7% | 0% | 55% | 81% | 74% | 65% | 18% | 95.3% | 10% | 13% | 0%
6 | Cl.Cl.NCC(NC(=O)c1cc(-c2ccccc2)c(-c2ccnc3[nH]ccc23)s1)c1ccccc1 (stereo not shown) [GSK1321561] | 89% | 57% | 0% | 80% | 27% | 5% | 0% | 0% | 16% | 0% | 1% | 33% | 0% | 69% | 46% | 79% | 58% | 4% | 0% | 0%
7 | O=C(Nc1ccccc1F)NC1CCN(c2ccnc(Nc3ccc(F)cc3)n2)CC1 [GSK1379800] | 64% | 0% | 11% | 0% | 17% | 14% | 0% | 1% | 0% | 4% | 17% | 15% | 0% | 54% | 15% | 39% | 0% | 8% | 0% | 12%
8 | O=C(Nc1n[nH]c2cc(-c3ccoc3)ccc12)C1CC1 [SB-738481] | 0% | 0% | 0% | 0% | 0% | 0% | 0% | 23% | 0% | 0% | 5% | 23% | 20% | 19% | 37% | 35% | 0% | 11% | 21% | 60%
9 | c1ccc(-c2n[nH]cc2Nc2ccnc3ccccc23)nc1 [GW694077] | 51% | 0% | 2% | 0% | 21% | 0% | 0% | 75% | 0% | 0% | 1% | 15% | 45% | 78% | 0% | 100% | 28% | 0% | 3% | 47%
10 | O=C(Nc1cccc(-c2nn3ncccc3c2-c2ccnc(Nc3ccccc3)n2)c1)c1c(F)cccc1F [GSK198271] | 31% | 0% | 16% | 0% | 38% | 12% | 15% | 69% | 38% | 0% | 6% | 65% | 32% | 64% | 100% | 16% | 97.5% | 0% | 0% | 0%
11 | Cc1ccc(S(=O)(=O)Nc2ccc(Nc3nccc(Nc4cccc5[nH]ncc45)n3)cc2)cc1 [GSK581271] | 87% | 0% | 0% | 0% | 24% | 0% | 0% | 0% | 5% | 0% | 0% | 99.8% | 37% | 52% | 0% | 65% | 0% | 0% | 0% | 4%
12 | Cl.c1ccc(-c2ccc3c(Nc4ccc5[nH]ncc5c4)ccnc3c2)nc1 [GW440137] | 38% | 0% | 0% | 0% | 31% | 0% | 0% | 14% | 11% | 0% | 19% | 1% | 3% | 22% | 4% | 18% | 40% | 0% | 31% | 0%
13 | Oc1cc(Nc2ccnc3cc(I)ccc23)ccc1F [GW552771] | 38% | 0% | 16% | 0% | 34% | 15% | 1% | 0% | 18% | 0% | 4% | 0% | 8% | 8% | 3% | 5% | 80% | 56% | 99.9% | 6%
14 | COc1cc(Nc2nccc(N3CCC(NC(=O)Nc4cccc(C(C)=O)c4)C3)n2)cc(OC)c1OC (stereo not shown) [GSK1379753] | 55% | 0% | 0% | 0% | 44% | 0% | 0% | 41% | 27% | 0% | 0% | 83% | 57% | 77% | 0% | 74% | 9% | 0% | 0% | 9%
15 | COc1ccc(-c2coc3ccc(-c4nnc(SCc5ccc(OC)c(C(F)(F)F)c5)o4)cc23)cc1 | 10% | 4% | 0% | 0% | 0% | 31% | 0% | 38% | 0% | 17% | 0% | 21% | 11% | 7% | 11% | 0% | 7% | 20% | 13% | 14%
16 | C[C@@H]1CC[C@@H](C(=O)Nc2ccccc2)CN1c1cc(-c2ccc3c(N)n[nH]c3c2)nc(N)n1 [GSK2286062] | 14% | 0% | 7% | 0% | 0% | 13% | 0% | 3% | 19% | 0% | 2% | 4% | 16% | 26% | 0% | 9% | 0% | 0% | 0% | 0%
17 | CCS(=O)(=O)c1ccc(OC)c(Nc2nccc(-c3c(-c4cccc(NC(=O)c5c(F)cccc5F)c4)nn4ncccc34)n2)c1 [GSK326180] | 18% | 0% | 15% | 0% | 25% | 2% | 27% | 0% | 18% | 20% | 9% | 15% | 25% | 60% | 9% | 40% | 36% | 0% | 0% | 4%
18 | Cc1ccc(C)c(NC(=O)NC2CCN(c3ccnc(Nc4ccc(F)cc4)n3)C2)c1 (stereo not shown) [GSK1379720] | 48% | 0% | 19% | 0% | 28% | 7% | 0% | 0% | 0% | 0% | 0% | 0% | 48% | 76% | 0% | 23% | 24% | 0% | 0% | 21%
19 | COc1cc(Nc2nccc(N3CCC(NC(=O)c4cc5ccccc5s4)C3)n2)cc(OC)c1OC (stereo not shown) [GSK1379760] | 26% | 1% | 8% | 0% | 19% | 45% | 30% | 12% | 17% | 20% | 100% | 59% | 68% | 86% | 14% | 70% | 100% | 0% | 0% | 13%
20 | O=c1[nH]cc(-c2ccc(N3CCOCC3)cc2)c2sc(-c3cn[nH]c3)cc12 [GSK2276055] | 0% | 0% | 16% | 0% | 4% | 0% | 0% | 21% | 18% | 0% | 13% | 28% | 21% | 21% | 0% | 28% | 0% | 1% | 0% | 24%
